# Assay results from PubChem BioAssay AID2315 (National Center for Advancing Translational Sciences (NCATS), 2010).
# “And” between values parts separate entries of the source, which are not always exact repeats. Identical values can stand only once. Out of some 290,000 compounds screened, about 27,000 (9.3%) were called active. Many of the other results were omitted from the sample, so actives are more common in it than they were. Unmarked numbers belong to inactive results. Rule as the data show it: active = inhibition mostly above about 28% (no sharp cut-off); inactive = mostly below about 43%.
# Assay: A qHTS for Small Molecule Inhibitors of Shiga Toxin; also: 0% is about no effect
# Details: Vero cells, Shiga toxin protein synthesis inhibition reporter; at 38.7 µM, stronger effect = higher value
row,SMILES,inhibition
1,Cc1ccc(SCC(=O)NNC(=O)c2ccc(S(C)(=O)=O)cc2)cc1,-6.84%
2,Cc1ccc(-c2csc(-c3c[nH]c4ccccc34)n2)cc1,111% (active)
3,Cc1ccccc1NC(=O)N1CCCC1C(=O)NCc1ccccc1 (stereo unspecified),-8.06%
4,COc1cccc(/C=N/Nc2cc(C)nc(-c3ccccc3O)n2)c1O,38.3% (active)
5,COc1cccc(C(=O)Nc2cc3c(cc2Br)OCCCO3)c1,95.9% (active)
6,Cc1cc(Br)ccc1NC(=O)c1sc2ncn(CC(=O)N3CCN(c4ccccn4)CC3)c(=O)c2c1C,-6.73%
7,S=C(c1ccccc1)N1CCCC1,-8.23%
8,CC(C)C(OC(=O)c1cccs1)C(=O)NC1CCCCC1 (stereo unspecified),8.34%
9,C/C(=N/OC(=O)c1cccc(C(F)(F)F)c1)c1cnccn1,-18.2%
10,COc1ccc(O)c(/C=N/N=C/c2cccc([N+](=O)[O-])c2)c1,1.13%
11,O=C(CSc1ncccn1)NCCc1ccccc1,1.16%
12,CC(C)(C)C1CCC(=NNC(=O)c2cc(-c3ccccc3)n[nH]2)CC1 (stereo unspecified),5.96%
13,CC(=O)Nc1cccc(/C(C)=N/NC(=O)c2ccccc2Cl)c1,22%
14,CN(C)S(=O)(=O)c1cccc(C(=O)OCC(=O)N2CCCC2=O)c1,-2.45%
15,S=C(NCc1cccnc1)Nc1ccc(Cl)cc1Cl,23.4%
16,CC(=O)c1ccc(NC(=O)c2sc3nc4n(c(=O)c3c2C)CCCCC4)cc1,81.1% (active)
17,Cc1cc2c(=O)n(CC(=O)NCC(=O)Nc3ccc(C(C)C)cc3)cnc2s1,-9.56%
18,Cc1ccc(C(=O)NCCc2nnc(SCC(=O)Nc3cccc(C(=O)O)c3)n2C)cc1,-4.17%
19,CC(=C1C(=O)c2ccccc2C1=O)N1CCN(c2ccccn2)CC1,2.68%
20,O=C(CCN1c2ccccc2Sc2ccccc21)Nc1ccccc1,-1.29%
21,COc1ccc(-c2noc(CN(C)S(=O)(=O)c3ccc(C)cc3)n2)cc1,-3.7%

row,SMILES,inhibition
1,CC1C(=O)Nc2ccc(S(=O)(=O)N3CCN(c4ccccc4F)CC3)cc2NC1=O (stereo unspecified),-0.75%
2,COc1cccc(CN(C)C(=O)CC23CC4CC(CC(C4)C2)C3)c1OC,-11.5%
3,Cc1cccc(N2CCN(C(=O)COCc3cc(-c4ccc5c(c4)OCO5)on3)CC2)c1C,-8.35%
4,CCOC(=O)N1CCN(Cc2nc3cc(NC(C)=O)ccc3n2C)CC1,-4.25%
5,CCN(CC)C(=O)COc1coc(CN2CCN(Cc3ccccc3)CC2)cc1=O,-10.1%
6,CCc1ccc(C(CNc2nc(C(F)(F)F)nc3ccccc23)N(C)C)cc1 (stereo unspecified),-12.5%
7,O=C(c1cc(-c2ccncc2)nc2ccccc12)N1CCC2(CC1)OCCO2,11.7%
8,O=C(C1=C(O)C(=O)N(CCOCCO)C1c1ccccn1)c1cccs1 (stereo unspecified),29.3% (active)
9,c1cnc(N2CCN(c3ccc4ccccc4n3)CC2)nc1,71.6% (active)
10,Cc1ccc(C(=O)NCC(=O)OCc2nnc(-c3ccccc3)o2)cc1,9.19%
11,COc1ccccc1OCCNC(=O)CCNC(=O)c1ccccc1Cl,5.05%
12,O=C(NC(=S)NC1CCS(=O)(=O)C1)c1cccc([N+](=O)[O-])c1 (stereo unspecified),-10.3%
13,Cc1nc(C)c(-c2csc(NCCc3ccccc3)n2)s1,13.4%
14,COc1ccccc1C(=O)N(C1=NC(C)CS1)c1ccc(Cl)cc1 (stereo unspecified),-5.01%
15,Cc1cc(C)c2c(Cn3ccnc3)cc(=O)oc2c1,-6.18%
16,O=C(Nc1ccc2c(c1)OCCO2)c1cnccn1,42.2%
17,COc1ccc2cc(CCl)c(Cl)nc2c1,14.8%
18,CC(C(=O)c1ccc(-c2ccccc2)cc1)[n+]1cccc(Br)c1 (stereo unspecified),-5.48%
19,Cc1ccc(NC(=O)CSc2sc3c(O)cc(=O)[nH]c3c2C#N)cc1C,-11.9%
20,COC(=O)c1ccccc1N=Nc1c(C)[nH][nH]c1=O,1.81%
21,O=C(CC(c1ccccc1)c1ccccc1)NCC(O)c1ccc([N+](=O)[O-])cc1 (stereo unspecified),-4.27%

row,SMILES,inhibition
1,C/C(=C\c1ccccc1)C1NC(=O)c2c(sc3c2CCCC3)N1 (stereo unspecified),34.2%
2,Cc1ccc(SCCN2C(=O)NC(C)(C)C2=O)cc1,5.57%
3,Cc1cccc(N2CCN(C(=O)c3cccc(N4C(=O)C5C6C=CC(C6)C5C4=O)c3)CC2)c1C (stereo unspecified),-9.11%
4,O=C(NNC(=O)c1ccc(Cl)cc1Cl)c1cccs1,74.9% (active)
5,Cc1cc(NS(=O)(=O)c2ccc(NC(=O)c3cccnc3)cc2)nc(C)n1,2.23%
6,Cc1cc(C)cc(NS(=O)(=O)c2ccc(F)cc2)c1,8.8%
7,CC(=O)c1cc2c(cc1NC(=O)Cn1nc(-c3ccc(F)cc3)ccc1=O)OCO2,20.6%
8,Clc1cc(NC2CCCCC2)ncn1,-10.3%
9,COc1ccc(N2CCN(C(C)=C3C(=O)c4ccccc4C3=O)CC2)cc1,66.2% (active)
10,COc1ccc(-n2ncc3c2CC(C)(C)CC3NC(=O)CCc2c(C)nn(C)c2C)cc1 (stereo unspecified),-7.46%
11,CN1CCC(=O)N([C@H](CO)Cc2ccccc2)CC1,-4.98%
12,O=C(COc1ccc(Cl)cc1)Nc1ccc2c(c1)OCO2,71.8% (active)
13,CCOc1ccc(NC(=O)C2CCN(C(=O)N3CCOc4ccccc43)CC2)cc1,7.11%
14,Cc1cccc(OCC(=O)NCCNC(=O)c2cccnc2)c1,-6.35%
15,COc1c(O)cc2oc(-c3ccc(O)c(O)c3)cc(=O)c2c1O,69.1% (active) and 69% (active)
16,COc1ccc2[nH]c(=O)c(-c3noc(-c4ccc(F)cc4)n3)cc2c1,69.3% (active)
17,CCOC(=O)N1CCN(Cc2nc(N)nc(Nc3ccc(C)cc3)n2)CC1,16.1%
18,Cc1ccc(S(=O)(=O)N(C)C)cc1NC(=O)COC(=O)C1COc2ccccc2O1 (stereo unspecified),-6.06%
19,CCOC(=O)C1CCN(S(=O)(=O)c2ccc3c(c2)N(C)C(=O)CC(=O)N3C)CC1,-0.654%
